HSP90 refold inh – blocks HSP90-mediated luciferase refolding in reticulocyte lysate. Rabbit reticulocyte lysate, luciferase refolding luminescence, 3 h. inhibition, % at 5.6 µM. hit rate 0.91% among 290,000. AID 1789;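 active means inhibition above the screen-wide mean plus 3 SD, computed separately per campaign, cut at about 16% in these data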;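 further: 0% = DMSO wells and 100% = 60 µM geldanamycin wells; inhibitors lower the luminescence because luciferase stays unfolded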
HSF1 inh – HSF1 inhibition | AID 2098 | activity change, negative = inhibition, % at 7.5 µM (by protocol) | NIH3T3-HGL HSE-luciferase, MG132-induced, luminescence 8 h; stronger effect = lower value | hit rate 0.77% among 300,000;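 active means more than half of replicate wells show activity change below -50%, luminescence cut by over half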;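 further: luciferase reports HSF-1 transcriptional activity via heat shock element; 0% = median of DMSO wells and -100% = zero luminescence signal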
PG9 binder – small molecules binding HIV-1 gp120 antibody PG9; TR-FRET gp120-PG9 antibody binding; inhibition, % at 6.7 µM; hit rate 0.43% among 360,000; AID 624416; in the data active means inhibition above about 8.5%
SMARCA2 act – activators of SMARCA2 function. MG213 cells, MMTV-luciferase reporter, dexamethasone, overnight. activation, % at 9.1 µM. hit rate 1% among 370,000. AID 652017; in the data active means activation above about 7.8%;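 further: 0% = vehicle wells and 100% = reference activator wells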
AI-2 QS modul – modulators of Vibrio harveyi AI-2 quorum sensing system; AID 2094; activity change, % at 7.5 µM; hit rate 0.4% among 300,000; Vibrio harveyi JMH597 AI-2 luminescence/OD600 ratio, 9 h; stronger effect = lower value; strain lacks LuxN and CqsS sensors; 0 = neutral-control median; in the data active means activity change below about -75%, passing the limit was not always enough;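 further: luminescence divided by OD600 gain over 9 h not by final OD600 alone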
GAA850 FXN act – activators of GAA850 frataxin (FXN) promoter; HEK293 lucGAA850 FXN promoter luciferase reporter, 24 h; percent of 10 µM SAHA response; AID 540364; hit rate 0.56% among 360,000; activation, % at 6 µM;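 active means activation above the average of all compounds screened plus 3 SD, cutoff fixed separately per campaign, cut at about 7.5% in these data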;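 further: 0% = DMSO wells and 100% = 10 µM SAHA wells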
SMARCA2 conf – SMARCA2 activation, confirmation screen. hit rate 30% among 3,500. shares compounds with SMARCA2 act. activation, % at 9.1 µM. MG213 cells, MMTV-luciferase with dexamethasone, luminescence, overnight; MG213 cells expressing E1A, Rb sequestered; DMSO wells 0%, reference activator 100%;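 active means activation above its plate's cutoff, the mean activation of tested wells plus 3 SD, cut at about 7.9% in these data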
GAL4-VP16 Luc – GAL4-VP16 reporter activation counter-screen | shares compounds with SMARCA2 act | HEK293 GAL4-VP16 pG5luc reporter, luciferase luminescence; scaled: DMSO wells 0%, SAHA wells 100% | activation, % at 9.1 µM | hit rate 41% among 3,500 | AID 686939;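 active means activation above the solvent-only control well mean plus 3 SD, averaged across control plates, cut at about 5.2% in these data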
* hit, by the source's call; nt = no result given. The list is not random: actives were taken first. Their share in the collection is about 3.4%.

SMILES | HSP90 refold inh | HSF1 inh | PG9 binder | SMARCA2 act | AI-2 QS modul | GAA850 FXN act | SMARCA2 conf | GAL4-VP16 Luc
CCC(N=c1cc(-c2ccc(OC)cc2)oc2ccc(C)cc12)C(=O)O (configuration not stated) | 3 | 32 | -1 | 17* | 14 | 7 | 11* | 8.8*
COC(=O)Cc1[nH]n(-c2nc3ccccc3s2)c(=O)c1C(C)=Nc1ccc(C)cc1 | -1 | 2 | -2 | -1 | 5 | -13 | nt | nt
Cc1ccc(S(=O)(=O)N(CC(=O)NC2CCC(C)CC2)c2cc(C)cc(C)c2)cc1 (configuration not stated) | nt | nt | nt | 1 | nt | nt | nt | nt
CC(=O)Nc1ccc2nc(-c3ccccc3)cn2c1 | 11 | 9 | -1 | 8.8* | 30 | 7 | 9.4* | 7.6*
COc1ccnc(N=CNOCc2ccc(C)cc2)c1C#N | 6 | 13 | -1 | 3 | 7 | 3 | nt | nt
Oc1ccc2c(c1)oc1cc(O)ccc12 | -5 | 29 | 3 | 0 | -3 | 1 | nt | nt
O=C(Nc1sc2c(c1C(=O)O)CCC2)c1ccco1 | -1 | 2 | -3 | 9.1* | 4 | 3 | 3 | 4
Cc1[nH]c2ccccc2c1CC(=O)Nc1ccc(Nc2cccnc2)c(-c2ccc(C(C)(C)C)cc2)c1 | nt | nt | -1 | -5 | nt | nt | nt | nt
COC(=O)[C@]12C[C@H](CC(=O)N3CCN(C(=O)C4CC4)CC3)C(=O)N(Cc3ccc(Cl)cc3Cl)C1=C[C@H](C(C)C)O[C@@H]2C1CC1 | nt | nt | nt | -2 | nt | nt | nt | nt
COc1ccc(OC)c(/C=C/c2ccc3cccc(O)c3n2)c1 | 7 | 10 | 0 | 9.1* | 6 | 4 | -16 | 13*
COC(=O)[C@]12C[C@H](CC(=O)NCC3CCCCC3)C(=O)N(Cc3ccc(Cl)cc3Cl)C1=C[C@H](COCc1ccccc1)O[C@@H]2C | nt | nt | nt | -3 | nt | nt | nt | nt
COc1ccc(NC(=O)C[C@H]2C(=O)N(c3ccc(OC)cc3)C[C@@H]2C)cc1 | nt | nt | -1 | -1 | nt | 1 | nt | nt
COc1ccc(/C=N/NC(=O)C(N)=O)c(OC)c1OC | 1 | 0 | -1 | 2 | 3 | 2 | nt | nt
Oc1ccccc1-c1nnc(COc2ccc(Cl)cc2Cl)o1 | -4 | 15 | 2 | 9.3* | 16 | 2 | 5 | 13*
Clc1ccc(-n2c(SCc3cccc4ccccc34)nnc2-c2ccco2)cc1 | nt | nt | nt | -4 | nt | nt | nt | nt
Cn1c(NCc2ccc(Cl)cc2)nc2ccccc21 | -2 | 36 | -1 | 8.3* | 31 | 5 | 8.3* | 11*
O=C(Nc1nc2ccc(F)cc2s1)C1CCCO1 (configuration not stated) | 0 | 0 | -3 | 10* | 36 | 4 | 12* | 5.5*
COc1ccccc1NC(=O)CN1CCC(n2nnc3cc(F)ccc32)CC1 | -2 | 9 | -5 | 2 | 12 | 0 | nt | nt
C=CCN(CC#CC(=C)C)CC1CC1 | nt | nt | nt | -2 | nt | nt | nt | nt
COc1cccc(-c2nnc(SCc3cccnc3)o2)c1 | 4 | 23 | -4 | 10* | -55 | 4 | 6 | 6.6*
CCOC(=O)[C@]12CCCCC/C=C\1N(CCc1ccc(Cl)cc1)C(=O)[C@H]2CC(=O)NCc1cccc2ccccc12 | nt | nt | nt | -3 | nt | nt | nt | nt
COc1ccc(Oc2nc(-c3ccccn3)nc3ccccc23)cc1 | 4 | 12 | 0 | 8.3* | 29 | 2 | -6 | -2
Cc1ccc2c(c1)C(=NC1CCCCC1)c1cc3ccccc3nc1-2 | -3 | 44 | -3 | 11* | 21 | 4 | 11* | 7.6*
N/N=C(/Cc1nc2ccccc2[nH]1)c1ccc([N+](=O)[O-])cc1 | 4 | 24 | -1 | 8.2* | 37 | 4 | 4 | 5.9*
COc1ccccc1CCn1cnc(-c2ccc(Br)cc2)c1CC(C)C | nt | nt | -1 | -4 | nt | nt | nt | nt
SMILES | HSP90 refold inh | HSF1 inh | PG9 binder | SMARCA2 act | AI-2 QS modul | GAA850 FXN act | SMARCA2 conf | GAL4-VP16 Luc
CCC(C)Nc1nc(C)nc2c1nnn2Cc1ccccc1 (configuration not stated) | nt | nt | nt | 8.0* | nt | nt | 6 | 1
COc1ccc(-c2ccc(C(=O)C3CC3)cc2)cc1 | 0 | 15 | -3 | 10* | 19 | 6 | 8.2* | 15*
C/C(=C\c1ccccc1)C(=O)Nc1cc(C)on1 | 1 | 10 | 2 | 9.9* | -2 | 5 | 5 | 6.9*
CN(C)c1ccc(N=Nc2cccc3ccoc23)cc1 | 1 | 12 | -3 | 9.8* | -1 | 7 | 8 | 11*
CC(CO)(CO)NC(=O)c1ccc(C#Cc2cccc(F)c2)cn1 | nt | nt | nt | 4 | nt | nt | nt | nt
O=C(OCc1nc2ccccc2s1)c1cc2ccccc2oc1=O | -8 | -10 | 1 | 8.2* | 59 | nt | 6 | 9.1*
Cn1nc2c3ccccc3n(Cc3ccccc3)c2nc1=S | 4 | 2 | 1 | 9.1* | 1 | 3 | 10* | 4
CC(C)C[C@H](NC(=O)c1ccc(Cl)cc1Cl)C(=O)N1CCC[C@H]1C(=O)NCc1ccccc1 | nt | nt | -2 | 1 | nt | nt | nt | nt
N#CCS(=O)(=O)c1cccc[n+]1[O-] | nt | nt | -2 | 8.8* | nt | nt | -4 | 1
COC(=O)[C@]1(Cc2ccccc2)N[C@H](CN(C)C(=O)Nc2ccc(Cl)cc2)[C@@H]2C(=O)N(Cc3ccccc3)C(=O)[C@@H]21 | nt | nt | -1 | 1 | nt | -2 | nt | nt
COc1ccc(NC(=O)c2cc3c(-c4ccc(OC)c(OC)c4)nn(C)c3s2)cc1OC | -3 | -20 | 3 | 0 | 3 | 1 | nt | nt
COc1ccc(CN2CCN(CCCc3ccccc3)C(CCO)C2)cc1OC (configuration not stated) | 1 | -11 | -1 | -4 | -51 | 0 | nt | nt
CC(OC(=O)CN1C(=O)c2ccccc2C1=O)C(=O)NC1CCCC1 (configuration not stated) | -2 | -5 | -1 | 0 | 20 | 1 | nt | nt
CCOC(=O)Cc1nc(N2CCN(C(=O)C3CCCO3)CC2)c2c(C)c(C(=O)OCC)sc2n1 (configuration not stated) | nt | nt | nt | 11* | nt | nt | 2 | 1
O=C(N[C@H](Cc1ccccc1)C(=O)N1CCN(CC(=O)N2CCCC2)CC1)[C@H]1O[C@@H](n2ccc(=O)[nH]c2=O)[C@H](O)[C@@H]1O | nt | nt | -1 | -2 | nt | nt | nt | nt
COc1ccc(-n2c(CSc3ccc(Cl)cc3)n[nH]c2=S)cc1 | nt | nt | 4 | 3 | nt | nt | nt | nt
O=C(COc1ccccc1)N1CCCC1 | -1 | -1 | 1 | -4 | 20 | 1 | nt | nt
COc1ccccc1NC(=O)c1cccnc1 | 2 | -4 | -2 | 8.7* | 1 | 5 | -1 | -1
S=C(SCc1nc(-c2ccc(Cl)cc2)no1)N1CCSCC1 | nt | nt | 1 | -4 | nt | nt | nt | nt
Cc1ccc(C(=O)N/C(=C/c2ccco2)C(=O)NCc2ccco2)cc1 | 1 | -2 | 0 | 0 | -7 | 1 | nt | nt
